# Results: PMC11062922 (Nature Chemical Biology, 2023)
# Where two headings read alike, the source gives them in different places.
# Tests used:
# Parameters in all cases: species or system human, MV4-11 + K-562 + COLO205 + SK-N-BE2 + OVCAR-8
# CDC42BPA = details: read-out: apparent Kd; compound concentrations:100 nM and 1000 nM (sheet 'Samples'); n = 1
# CDC42BPB = details: read-out: apparent Kd; compound concentrations:100 nM and 1000 nM (sheet 'Samples'); n = 1
# CHEK1 = details: read-out: apparent Kd; compound concentrations:100 nM and 1000 nM (sheet 'Samples'); n = 1
# GSK3A = details: read-out: apparent Kd; compound concentrations:100 nM and 1000 nM (sheet 'Samples'); n = 1
# LATS1 = details: read-out: apparent Kd; compound concentrations:100 nM and 1000 nM (sheet 'Samples'); n = 1
# MELK = details: read-out: apparent Kd; compound concentrations:100 nM and 1000 nM (sheet 'Samples'); n = 1
# PIM1 = details: read-out: apparent Kd; compound concentrations:100 nM and 1000 nM (sheet 'Samples'); n = 1
# PKN1 = details: read-out: apparent Kd; compound concentrations:100 nM and 1000 nM (sheet 'Samples'); n = 1
# PKN2 = details: read-out: apparent Kd; compound concentrations:100 nM and 1000 nM (sheet 'Samples'); n = 1
# PRKCA = details: read-out: apparent Kd; compound concentrations:100 nM and 1000 nM (sheet 'Samples'); n = 1
# PRKCB = details: read-out: apparent Kd; compound concentrations:100 nM and 1000 nM (sheet 'Samples'); n = 1
# PRKCD = details: read-out: apparent Kd; compound concentrations:100 nM and 1000 nM (sheet 'Samples'); n = 1
# PRKCI = details: read-out: apparent Kd; compound concentrations:100 nM and 1000 nM (sheet 'Samples'); n = 1
# PRKCZ = details: read-out: apparent Kd; compound concentrations:100 nM and 1000 nM (sheet 'Samples'); n = 1
# PRKG1 = details: read-out: apparent Kd; compound concentrations:100 nM and 1000 nM (sheet 'Samples'); n = 1
# PRKX = details: read-out: apparent Kd; compound concentrations:100 nM and 1000 nM (sheet 'Samples'); n = 1
# ROCK2 = details: read-out: apparent Kd; compound concentrations:100 nM and 1000 nM (sheet 'Samples'); n = 1
# RPS6KA5 = details: read-out: apparent Kd; compound concentrations:100 nM and 1000 nM (sheet 'Samples'); n = 1
# RPS6KB1 = details: read-out: apparent Kd; compound concentrations:100 nM and 1000 nM (sheet 'Samples'); n = 1
# CDC42BPG = details: read-out: apparent Kd; compound concentrations: 100 nM and 1000 nM (sheet 'Samples'), CATDS: 0.120544348793502; n = 1
# DDR1 = details: read-out: apparent Kd; compound concentrations: 100 nM and 1000 nM (sheet 'Samples'), CATDS: 0.140210166469808; n = 1
# DJA1 = tested on: T1, DJA1; details: read-out: apparent Kd; compound concentrations: 100 nM and 1000 nM (sheet 'Samples'), CATDS: 0.100265839502576; n = 1
# T1 construct: gene DNAJA1
# FLT3 = details: read-out: apparent Kd, compound concentrations: 100 nM and 1000 nM (sheet 'Samples'), n = 1
# PIK3C3 = details: read-out: apparent Kd; compound concentrations: 100 nM and 1000 nM (sheet 'Samples'), CATDS: 0.105221440009215; n = 1
# PIK3CA = details: read-out: apparent Kd; compound concentrations: 100 nM and 1000 nM (sheet 'Samples'), CATDS: 0.28704207187710601; n = 1
# PIK3CG = details: read-out: apparent Kd; compound concentrations: 100 nM and 1000 nM (sheet 'Samples'), CATDS: 0.108238843984754; n = 1
# RET = details: read-out: apparent Kd; compound concentrations: 100 nM and 1000 nM (sheet 'Samples'), CATDS: 0.12612517113031699; n = 1
# CAMK2B = details: read-out: apparent Kd; compound concentrations: 100 nM and 1000 nM (sheet 'Samples'), CATDS: 8.8630985713884503E-2; n = 1
# FYN = details: read-out: apparent Kd; compound concentrations: 100 nM and 1000 nM (sheet 'Samples'), CATDS: 6.1091429900981202E-2; n = 1
# HCK = details: read-out: apparent Kd; compound concentrations: 100 nM and 1000 nM (sheet 'Samples'), CATDS: 0.204546800943642; n = 1
# LCK = details: read-out: apparent Kd; compound concentrations: 100 nM and 1000 nM (sheet 'Samples'), CATDS: 6.2891353750110596E-2; n = 1
# LYN = details: read-out: apparent Kd; compound concentrations: 100 nM and 1000 nM (sheet 'Samples'), CATDS: 6.1198388947790797E-2; n = 1
# MAP2K5 = details: read-out: apparent Kd; compound concentrations: 100 nM and 1000 nM (sheet 'Samples'), CATDS: 0.12646942491879101; n = 1
# MAPK14 = details: read-out: apparent Kd; compound concentrations: 100 nM and 1000 nM (sheet 'Samples'), CATDS: 5.4651958851346001E-2; n = 1
# PTK6 = details: read-out: apparent Kd; compound concentrations: 100 nM and 1000 nM (sheet 'Samples'), CATDS: 6.47566338134071E-2; n = 1
# RIPK2 = details: read-out: apparent Kd; compound concentrations: 100 nM and 1000 nM (sheet 'Samples'), CATDS: 0.112898428987699; n = 1
# RIPK3 = details: read-out: apparent Kd; compound concentrations: 100 nM and 1000 nM (sheet 'Samples'), CATDS: 6.7046149691073503E-2; n = 1
# SRC = details: read-out: apparent Kd; compound concentrations: 100 nM and 1000 nM (sheet 'Samples'), CATDS: 7.0333029214927095E-2; n = 1
# YES1 = details: read-out: apparent Kd; compound concentrations: 100 nM and 1000 nM (sheet 'Samples'), CATDS: 8.7589956864903007E-2; n = 1
compound,measurement,setting,value
CCn1c(-c2nonc2N)nc2cncc(CNC3CCNCC3)c21 [SB-747651A],potency estimated from few doses,CDC42BPA,1740 nM
same,potency estimated from few doses,CDC42BPB,1900 nM
same,potency estimated from few doses,CHEK1,2160 nM
same,potency estimated from few doses,GSK3A,1100 nM
same,potency estimated from few doses,LATS1,782 nM
same,potency estimated from few doses,MELK,655 nM
same,potency estimated from few doses,PIM1,1120 nM
same,potency estimated from few doses,PKN1,40 nM
same,potency estimated from few doses,PKN2,94.5 nM
same,potency estimated from few doses,PRKCA,197 nM
same,potency estimated from few doses,PRKCB,153 nM
same,potency estimated from few doses,PRKCD,632 nM
same,potency estimated from few doses,PRKCI,1480 nM
same,potency estimated from few doses,PRKCZ,2000 nM
same,potency estimated from few doses,PRKG1,702 nM
same,potency estimated from few doses,PRKX,1590 nM
same,potency estimated from few doses,ROCK2,36.2 nM
same,potency estimated from few doses,RPS6KA5,96.1 nM
same,potency estimated from few doses,RPS6KB1,22.2 nM
CN1CCN(CCCNc2nc3ccc(Oc4ccc(NC(=O)Nc5cc(C(F)(F)F)ccc5F)cc4)cc3[nH]2)CC1.Cl [GW700494A],potency estimated from few doses,CDC42BPG,1130 nM
same,potency estimated from few doses,DDR1,826 nM
same,potency estimated from few doses,DJA1,1780 nM
same,potency estimated from few doses,FLT3; CATDS: 0.118432535218852,1170 nM
same,potency estimated from few doses,PIK3C3,1560 nM
same,potency estimated from few doses,PIK3CA,263 nM
same,potency estimated from few doses,PIK3CG,1450 nM
same,potency estimated from few doses,RET,1020 nM
c1ccc(Oc2ccc(Nc3ccnc4cc(-c5ccc(CNCCN6CCOCC6)o5)ccc34)cc2)nc1 [GW567145X],potency estimated from few doses,CAMK2B,448 nM
same,potency estimated from few doses,FLT3; CATDS: 7.5963882735203103E-2,620 nM
same,potency estimated from few doses,FYN,1080 nM
same,potency estimated from few doses,HCK,118 nM
same,potency estimated from few doses,LCK,994 nM
same,potency estimated from few doses,LYN,1080 nM
same,potency estimated from few doses,MAP2K5,239 nM
same,potency estimated from few doses,MAPK14,1550 nM
same,potency estimated from few doses,PTK6,917 nM
same,potency estimated from few doses,RIPK2,288 nM
same,potency estimated from few doses,RIPK3,837 nM
same,potency estimated from few doses,SRC,742 nM
same,potency estimated from few doses,YES1,459 nM
